Wee1 degr inh = Wee1 degradation inhibitors, primary screen, cell-based, HeLa, Wee1K328M-luciferase, luminescence | reporter increase, % at 5 µM | Wee1-like protein kinase (Homo sapiens), P30291 | 1.2% of 220,000 active | HeLa Luc-Wee1K328M stability; 100% = proteasome inhibitor MG132 effect;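 active = activation above the mean of all tested compounds plus 3 SD, set per screening run, cut at about 8.8% in these data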;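 note: cells exposed to compound for 20 h before luminescence read; 0% = DMSO alone and 100% = MG132 at 30 µM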
DAX1 inh-1 = DAX1 (NR0B1) inhibitors on StAR promoter, primary screen, cell-based, luminescence, SF-1 (NR5A1), full-length DAX-1 | HEK293T StAR-luciferase reporter, SF-1/DAX-1 repression relief | inhibition, % at 6.8 µM | AID 652010, 2013 | 1.1% of 370,000 active;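 active = inhibition above the mean over all tested compounds plus 3 SD, cut at about 3.6% in these data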;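 note: 0% = DAX-1 cells with DMSO and 100% = cells lacking DAX-1 with DMSO; higher inhibition means more luminescence from relief of DAX-1 repression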
hgDAF-12 ag = H. glycines DAF-12 receptor agonists, primary screen, cell-based, luminescence, HEK293, GAL4 fusion, UAS-luciferase. Nuclear hormone receptor DAF-12 (Heterodera glycines), GAL4 fusion. 1.8% of 370,000 active. HEK293 GAL4-hgDAF12 UAS-luciferase reporter, agonist luminescence; normalized to butyrate control. activation, % at 6.8 µM;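 active = activation above a cutoff set at the mean of all screened compounds plus 3 SD, cut at about 10% in these data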;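 note: 0% = DMSO wells and 100% = sodium butyrate wells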
DAX1 inh-2 = DAX1 (NR0B1) inhibitors, primary screen, cell-based, HEK293, Gal4-DAX1, luciferase luminescence; HEK293 Gal4-DAX1 luciferase reporter; inhibition, % at 6.75 µM; 0.99% of 340,000 active;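 active = inhibition above the mean over all tested compounds plus 3 SD, cut at about 4.2% in these data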;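 note: 0% = DAX1-transfected cells with DMSO and 100% = empty-vector control cells with DMSO; inhibition shows as a rise in luminescence from relieved DAX1 repression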
Target sequence (P51843 207-470 limits assumed): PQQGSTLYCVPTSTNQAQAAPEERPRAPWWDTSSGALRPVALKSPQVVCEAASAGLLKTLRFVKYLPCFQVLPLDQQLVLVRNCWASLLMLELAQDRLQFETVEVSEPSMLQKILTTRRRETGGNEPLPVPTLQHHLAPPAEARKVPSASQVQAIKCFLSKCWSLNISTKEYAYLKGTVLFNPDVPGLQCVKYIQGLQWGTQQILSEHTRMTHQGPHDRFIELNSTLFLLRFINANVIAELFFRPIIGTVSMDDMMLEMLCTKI
hcDAF12 agonist = H. contortus DAF-12 nuclear receptor activators, primary screen, cell-based, luminescence, HEK293, lit1-tk-luc reporter; HEK293 hcDAF-12 lit1-tk-luc reporter; 0% DMSO, 100% Δ7-dafachronic acid; activation, % at 6.8 µM; 1.4% of 370,000 active; AID 652067, 2013;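 active = activation above the mean of all tested compounds plus 3 SD, cut at about 5.5% in these data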;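 note: 100% = response to 3 µM Δ7-dafachronic acid high control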
ssDAF12 agonist = S. stercoralis DAF-12 nuclear receptor activators, primary screen, cell-based, luminescence, HEK293, GRIP1 co-expression, lit1-tk-luc | activation, % at 6.8 µM | 1% of 370,000 active | Nuclear hormone receptor DAF-12 (Strongyloides stercoralis) | HEK293 ssDAF-12/GRIP1 lit1-tk-luc reporter; % of 3 µM dafachronic acid response;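 active = activation above the mean over all tested compounds plus 3 SD, cut at about 0.9% in these data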;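 note: 0% = DMSO-only wells and 100% = 3 µM delta7-dafachronic acid wells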
LXRb hcDAF ctr = LXR agonists, Gal4 luciferase reporter, confirmation, counter-screen for hcDAF-12 agonist project, cell-based, luminescence, HEK293, H. contortus campaign. shares compounds with hcDAF12 agonist. HEK293 Gal4-LXR tk-luc reporter, 24 h; normalized: DMSO 0%, positive control 100%. activation, % at 6.8 µM. 3,400 tested, under 10 active;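 active = mean percent activation of the reporter above a cutoff set as the average over tested compounds plus their standard deviation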
hcDAF12 conf = H. contortus DAF-12 receptor agonists, confirmation, cell-based, luminescence, HEK293, lit1-tk-luc, triplicate; shares compounds with hcDAF12 agonist; AID 743032, 2013; activation, % at 6.8 µM; 61% of 3,400 active; HEK293 hcDAF-12 lit1-tk-luc reporter; % of Δ7-dafachronic acid response;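 active = mean activation across triplicate tests above the threshold derived from the earlier primary screen, cut at about 5.5% in these data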;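 note: 0% = DMSO only wells and 100% = 3 µM Δ7-dafachronic acid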
hgDAF12 conf = H. glycines DAF-12 receptor agonists, confirmation, cell-based, luminescence, HEK293, GAL4-LBD fusion; HEK293 GAL4-hgDAF12 luciferase reporter, agonist mode; percent of butyrate response; 80% of 3,300 active; AID 743050, 2013; shares compounds with hgDAF-12 ag; activation, % at 6.8 µM;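 active = mean activation over triplicate wells above the hit cutoff derived from the earlier primary screen, cut at about 11% in these data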;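 note: 0% = DMSO low control and 100% = 2 mM sodium butyrate high control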
LXRb DAF12 ctr = LXR agonists, Gal4 luciferase reporter, confirmation, counter-screen for hgDAF-12 agonist project, cell-based, luminescence, HEK293, H. glycines campaign; AID 743051, 2013; activation, % at 6.8 µM; 24 h; 3,300 tested, under 10 active; shares compounds with hgDAF-12 ag;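 active = mean activation of the triplicate above a set limit carried over from the primary screen, none filed active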
* = called active by the depositor; . = not tested or not shown. An excerpt weighted towards active compounds, which were near 4.6% of everything screened.

SMILES	Wee1 degr inh	DAX1 inh-1	hgDAF-12 ag	DAX1 inh-2	hcDAF12 agonist	ssDAF12 agonist	LXRb hcDAF ctr	hcDAF12 conf	hgDAF12 conf	LXRb DAF12 ctr
COc1cccc(NC(=O)CN(C)C(=O)CC(C)c2ccccc2)c1 (centres undefined)	.	-1	0	1	-2	-1	.	.	.	.
O=C(O)c1ccc(Nc2nc3c(s2)CCCC3)cc1	-3	0	-9	-5	-2	-2	.	.	.	.
COc1ccc(NC(=O)N(C)C[C@H]2Oc3c(NC(=O)C4CC4)cccc3C(=O)N([C@H](C)CO)C[C@@H]2C)cc1	.	0	-2	0	-1	-1	.	.	.	.
Cc1ccc(NC(=O)c2ccc(Cl)cc2Cl)cc1O	-1	3	17*	7.7*	9.6*	1.9*	1	6.2*	15*	1
Oc1ccc(-c2cnc(-c3ccc(O)cc3)nc2)cc1	.	3	17*	-2	6.9*	1.2*	3	8.7*	17*	1
CNC(=O)c1ccsc1NC(=O)c1sc2ccccc2c1Cl	-1	-1	4	1	2	-1	.	.	.	.
O=C(Nc1ccc2c(c1)CCC2)c1ccc(Cl)nc1	2	3.8*	19*	4.7*	7.7*	1.2*	1	9.3*	21*	1
CCc1ccc(-c2cnc3ccccc3n2)cc1NC(=O)CNC(=O)c1ccccc1	.	3	19*	1	13*	1.1*	2	6.6*	9	1
COc1ccc(C2Nc3cccc(O)c3C(=O)N2Cc2ccccc2)cc1COc1ccc(NC(C)=O)cc1 (centres undefined)	.	-2	0	.	0	0	.	.	.	.
O=C(Nc1nc2c(s1)CCCC2)c1ccc(Br)o1	4	2	16*	0	13*	1.3*	2	10*	18*	1
CCCc1nc2c3ccccc3ccn2c1Cc1ccccc1	.	4.1*	23*	.	7.0*	1.3*	1	12*	16*	1
Cc1c(C(=O)N2CCc3ccccc3C2)sc2nc(-c3ccccc3)cn12	5	0	1	-1	-1	-1	.	.	.	.
CN(C)S(=O)(=O)c1cccc(C(=O)Nc2ccc3c(c2)CCC3)c1	.	2	22*	2	6.9*	1	1	7.4*	19*	1
O=C(Nc1ccccc1)C(=O)c1c[nH]c2ccccc12	.	2	15*	3	15*	4.4*	2	17*	25*	1
CN(C)c1ccc(/C=N/NC(=O)c2cc(-c3ccc4c(c3)OCO4)n[nH]2)cc1	7	0	5	-2	1	-1	.	.	.	.
O=C(Nc1ccc(-c2nc3cccnc3s2)cc1)c1cccnc1Cl	0	3.7*	23*	2	7.9*	0	2	5.6*	24*	1
O=C1C(=NO)CC(c2ccccc2)N1c1ccccc1 (centres undefined)	.	0	3	0	2	-1	.	.	.	.
Cc1nnc(SC(C)C(=O)Nc2ccc(Cl)cc2Cl)[nH]c1=O (centres undefined)	.	1	2	0	-1	-1	.	.	.	.
O=C(Nc1cccc([N+](=O)[O-])c1)c1ccc(-c2ccccc2)cc1	2	0	1	-1	-2	-2	.	.	.	.
O=C(CSc1nnc(-c2ccccc2F)n1Cc1ccco1)Nc1ccccc1-c1ccccc1	.	-1	0	.	-1	-2	.	.	.	.
Cc1nc(-c2coc3cc(O)c(C)cc3c2=O)cs1	1	2	13*	-2	10*	1	2	10.0*	15*	1
COc1ccc(-c2csc(C(O)c3cccc(OC)c3)n2)cc1 (centres undefined)	.	-1	0	.	-2	-1	.	.	.	.
CN1CCSc2ccc(C(=O)Nc3cccc(F)c3)cc21	4	3.8*	24*	7.4*	11*	2.0*	1	8.3*	25*	1
Brc1ccccc1/C=N/Nc1ccc2ccccc2n1	8	3	25*	2	11*	2.5*	2	13*	22*	1
COc1cc(OC)cc(-c2nc3ccccc3s2)c1	1	1	17*	2	8.6*	1	1	13*	15*	1
SMILES	Wee1 degr inh	DAX1 inh-1	hgDAF-12 ag	DAX1 inh-2	hcDAF12 agonist	ssDAF12 agonist	LXRb hcDAF ctr	hcDAF12 conf	hgDAF12 conf	LXRb DAF12 ctr
COc1ccc(-c2csc(Nc3ncccc3C)n2)cc1	4	2	17*	3	7.5*	1	1	5	17*	1
Cc1occc1C(=O)N/N=C/c1ccc(-c2ccccc2)cc1	.	3	19*	0	7.9*	1.1*	2	5	21*	1
Nc1cccn2c(-c3ccc(Cl)cc3)cnc12	2	3	16*	2	7.4*	1	1	10*	18*	1
O=S1(=O)c2ccc(N3CCCC3)cc2Oc2ccccc2CN1Cc1cn(Cc2cccc(C(F)(F)F)c2)nn1	.	0	-2	.	-2	-2	.	.	.	.
Cc1cc(C)cc(C(=O)OCCN(C)C2CN(Cc3cn(Cc4ccccc4C(F)(F)F)nn3)S(=O)(=O)C2)c1 (centres undefined)	.	-2	0	.	-3	-2	.	.	.	.
COC(=O)[C@]12C[C@H](CC(=O)N3CCN(C(=O)C4CC4)CC3)C(=O)N(CCC3=CCCCC3)C1=C[C@H](C1CCCC1)O[C@@H]2C	.	0	-2	.	-3	-1	.	.	.	.
Cc1ccc(C(=O)Nc2nc3c(s2)CCCC3)o1	2	3.8*	13*	2	11*	0	2	7.0*	16*	1
